These results are taken from PubChem BioAssay.

Calls of active or inactive are those of the source.

Experiment [1] relates to PRMT1 (protein arginine N-methyltransferase 1). In words: PRMT1 binders on small-molecule microarrays, primary screen, biochemical, small-molecule microarray, 635 nm fluorescence (AID 1088).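 Further: binding of Prmt1 protein to compounds spotted on small-molecule microarray slides.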 The following applies: small-molecule microarray binding, higher = more signal.
Experiment [2] in a line: yeast growth modulation, basal conditions, primary screen, YJM789 clinical isolate, OD600, 24 h (AID 1089).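 Further: growth of clinical yeast isolate S. cerevisiae YJM 789 seeded 1000 cells per well; test concentration not given here.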 The following applies: S. cerevisiae YJM789 growth, higher = more signal, called active from +8 up or from −8 down.
Experiment [3] is described as follows: fission yeast growth modulation, primary screen, strain 972, OD600, 24 h, no modulator (AID 1090).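 Further: basal condition with compound alone and no growth modifier present; test concentration not given here.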 The following applies: S. pombe 972 growth, higher = more signal, called active from +8 up or from −8 down.
Experiment [4] is described as follows: S. cerevisiae growth modulation with rapamycin, primary screen, strain BY4716, OD600, 96 h (AID 1091). Further: test concentration not given here. The following applies: higher = more signal, called active from +8 up or from −8 down.
In experiment [5] the target is Torsin-1A-interacting protein 2 (Homo sapiens) (UniProt Q8NFQ8). In words: LULL1 binders on small-molecule microarray, primary screen, cell lysate, human LULL1 lysate, 635/667 nm fluorescence (AID 1092).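 Further: probe is lysate of COS7 cells overexpressing human LULL1; score merges per-feature 667 nm fluorescence with signal-to-noise.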 The following applies: hLULL1 lysate binding, 635 nm fluorescence, higher = more signal.
Chain of Torsin-1A-interacting protein 2 (Homo sapiens) (Q8NFQ8 whole entry, looked up): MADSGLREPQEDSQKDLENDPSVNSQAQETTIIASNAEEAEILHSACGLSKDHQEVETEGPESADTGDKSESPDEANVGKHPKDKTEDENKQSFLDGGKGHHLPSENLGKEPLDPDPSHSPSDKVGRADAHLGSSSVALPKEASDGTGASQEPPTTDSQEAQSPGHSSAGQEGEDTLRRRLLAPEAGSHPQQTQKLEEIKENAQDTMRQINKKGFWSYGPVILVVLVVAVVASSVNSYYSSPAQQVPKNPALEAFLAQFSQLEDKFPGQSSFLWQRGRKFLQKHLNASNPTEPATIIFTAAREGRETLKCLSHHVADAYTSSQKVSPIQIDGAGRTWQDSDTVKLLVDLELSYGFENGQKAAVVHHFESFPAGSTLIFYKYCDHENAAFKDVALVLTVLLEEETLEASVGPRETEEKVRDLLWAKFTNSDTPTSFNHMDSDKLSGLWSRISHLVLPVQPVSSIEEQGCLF
Experiment [6] is described as follows: E. coli growth modulation, two-sided OD650, primary screen, E. coli filamentation project, strain DRC41, 24 h (AID 1093).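 Further: MC1000 strain lacking acrAB efflux and sulA so SOS filamentation is blocked; test concentration not given here.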 The following applies: OD650, 24 h, higher = more signal, called active from +8 up or from −8 down.
Experiment [7] can be described thus: small-molecule microarray binders of probe aLefty2, primary screen, biochemical, biotinylated probe, 635/667 nm fluorescence (AID 1094).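 Further: score merges spot fluorescence near 667 nm with spot signal-to-noise ratio.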 The following applies: higher = more signal.
Experiment [8] concerns Noggin (protein binding on small-molecule microarray). In words: Noggin binders on small-molecule microarray, primary screen, biochemical, 635/667 nm fluorescence (AID 1095).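 Further: score merges 667 nm feature fluorescence with signal to noise over triplicate slides.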 The following applies: 635 nm fluorescence, higher = more signal.
Experiment [9] addresses Neurogenic locus notch homolog protein 3 (Homo sapiens) (UniProt Q9UM47). In words: NOTCH3 binders on small-molecule microarray, primary screen, biochemical, 635/667 nm fluorescence (AID 1096). The following applies: NOTCH3 binding, 635 nm fluorescence, higher = more signal.
A short description of experiment [10]: small-molecule microarray binders of probe aEGFR, primary screen, biochemical, biotinylated probe, 635/667 nm fluorescence (AID 1097).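 Further: probe is a biotinylated anti-EGFR antibody binding compounds printed on slides; score combines fluorescence near 667 nm and signal to noise of each spot.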 The following applies: higher = more signal.
The test system of experiment [11] is Plasmodium falciparum Sir2 (PF13_0152, Sir2A). In words: pfSir2 binders on small-molecule microarrays, primary screen, biochemical, small-molecule microarray, 635 nm fluorescence (AID 1098).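 Further: score merges spot fluorescence intensity with its signal-to-noise ratio.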 The following applies: small-molecule microarray binding, fluorescence 635 nm; higher = more signal.
A short description of experiment [12]: small-molecule microarray binders of probe aDKK1, primary screen, biochemical, biotinylated probe, 635/667 nm fluorescence (AID 1099).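 Further: score merges 667nm spot fluorescence with signal to noise across triplicate slides; reference of the scale not given here.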 The following applies: higher = more signal.
Experiment [13] can be described thus: small-molecule microarray binders of probe aCHRDL2, primary screen, biochemical, biotinylated probe, 635/667 nm fluorescence (AID 1100). The following applies: higher = more signal.
Experiment [14] in a line: splicing luciferase reporter signal modulators, primary screen, spliceosome inhibition project, cell-based, HEK293, splice +/- reporter (AID 1101).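 Further: HEK293 cells carrying a splicing-competent luciferase reporter gene; test concentration not given here.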 The following applies: luminescence, 24 h, higher = more signal, called active from +8 up or from −8 down. A general note: Reporter assays use an easily measured gene product as a stand-in for the process of interest.
The target of experiment [15] is Fibroblast growth factor 10 (Homo sapiens) (UniProt O15520). As to the kind of experiment: FGF10 binders on small-molecule microarrays, primary screen, biochemical, small-molecule microarray, 635 nm fluorescence (AID 1102). The following applies: FGF10 binding, fluorescence 635 nm, higher = more signal.
Chain of Fibroblast growth factor 10 (Homo sapiens) (O15520 whole entry, looked up): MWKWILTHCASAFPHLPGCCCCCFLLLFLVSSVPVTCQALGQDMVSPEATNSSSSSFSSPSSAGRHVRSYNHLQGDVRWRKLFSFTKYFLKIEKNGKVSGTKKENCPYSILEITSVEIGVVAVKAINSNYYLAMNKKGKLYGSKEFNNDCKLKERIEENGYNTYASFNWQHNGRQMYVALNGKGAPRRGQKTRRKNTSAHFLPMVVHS
Experiment [16] deals with glycogen synthase kinase-3 (GSK3A per assay name; protocol says GSK3B). In words: GSK3 binders on small-molecule microarrays, primary screen, biochemical, small-molecule microarray, 635 nm fluorescence, GSK3A (AID 1103). Further: the record names both GSK3A and GSK3B. The following applies: small-molecule microarray binding, fluorescence 635 nm; higher = more signal.
The target of experiment [17] is Epidermal growth factor receptor (Homo sapiens) (UniProt P00533). As to the kind of experiment: EGFR binders on small-molecule microarrays, primary screen, biochemical, small-molecule microarray, 635 nm fluorescence (AID 1104).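 Further: score merges 667 nm emission intensity with spot signal to noise over triplicate slides.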 The following applies: EGFR binding, higher = more signal.
Chain of Epidermal growth factor receptor (Homo sapiens) (P00533 whole entry, looked up): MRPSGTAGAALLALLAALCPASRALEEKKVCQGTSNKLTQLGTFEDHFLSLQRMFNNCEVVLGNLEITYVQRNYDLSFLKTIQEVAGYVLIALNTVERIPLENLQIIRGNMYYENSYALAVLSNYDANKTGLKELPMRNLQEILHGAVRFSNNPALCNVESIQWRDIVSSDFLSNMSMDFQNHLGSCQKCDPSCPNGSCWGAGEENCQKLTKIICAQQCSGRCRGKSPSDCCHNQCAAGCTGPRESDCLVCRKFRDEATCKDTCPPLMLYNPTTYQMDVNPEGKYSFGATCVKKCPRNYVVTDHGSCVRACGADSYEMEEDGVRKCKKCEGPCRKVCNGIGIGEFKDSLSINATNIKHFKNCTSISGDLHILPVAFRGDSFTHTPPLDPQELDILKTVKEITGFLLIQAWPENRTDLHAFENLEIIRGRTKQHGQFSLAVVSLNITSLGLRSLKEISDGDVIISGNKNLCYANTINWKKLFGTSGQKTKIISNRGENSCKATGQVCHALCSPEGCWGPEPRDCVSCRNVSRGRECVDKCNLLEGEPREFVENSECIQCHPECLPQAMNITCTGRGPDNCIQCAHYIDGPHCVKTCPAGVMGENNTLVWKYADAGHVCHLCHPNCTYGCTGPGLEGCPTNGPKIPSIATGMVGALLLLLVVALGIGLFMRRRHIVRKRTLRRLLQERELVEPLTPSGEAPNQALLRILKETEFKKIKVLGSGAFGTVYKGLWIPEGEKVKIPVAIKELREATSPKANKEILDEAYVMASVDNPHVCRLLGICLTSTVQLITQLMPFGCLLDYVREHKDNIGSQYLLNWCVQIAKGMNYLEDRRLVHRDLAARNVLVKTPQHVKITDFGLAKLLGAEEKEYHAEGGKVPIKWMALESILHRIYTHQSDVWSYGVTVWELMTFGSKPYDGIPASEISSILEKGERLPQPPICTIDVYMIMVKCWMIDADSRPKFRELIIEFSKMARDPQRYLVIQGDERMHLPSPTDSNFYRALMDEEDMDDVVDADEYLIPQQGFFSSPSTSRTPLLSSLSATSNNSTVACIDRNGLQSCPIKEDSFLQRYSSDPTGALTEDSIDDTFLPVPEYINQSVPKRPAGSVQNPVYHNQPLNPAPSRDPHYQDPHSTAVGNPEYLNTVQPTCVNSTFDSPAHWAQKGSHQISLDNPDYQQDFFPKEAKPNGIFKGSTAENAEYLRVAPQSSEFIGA
The target in experiment [18] is Follistatin-related protein 3 (Homo sapiens) (UniProt O95633). In words: FSTL3 binders on small-molecule microarrays, primary screen, biochemical, small-molecule microarray, 635 nm fluorescence (AID 1105).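 Further: score merges emission near 667 nm and signal to noise per printed spot across three slides.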 The following applies: FSTL3 binding, higher = more signal.
Chain of Follistatin-related protein 3 (Homo sapiens) (O95633 whole entry, looked up): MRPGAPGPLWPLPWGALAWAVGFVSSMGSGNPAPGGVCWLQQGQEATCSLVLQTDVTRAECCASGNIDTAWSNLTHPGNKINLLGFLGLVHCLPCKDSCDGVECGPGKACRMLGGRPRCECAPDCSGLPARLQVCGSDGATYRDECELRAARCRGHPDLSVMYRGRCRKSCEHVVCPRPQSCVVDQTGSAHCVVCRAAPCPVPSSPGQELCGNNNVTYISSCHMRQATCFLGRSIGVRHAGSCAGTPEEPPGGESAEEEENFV
Experiment [19] has as its target Dickkopf-related protein 1 (Homo sapiens) (UniProt O94907). As to the kind of experiment: DKK1 binders on small-molecule microarrays, primary screen, biochemical, small-molecule microarray, 635 nm fluorescence scan (AID 1106).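 Further: score merges emission near 667 nm with signal to noise over three replicate slides.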 The following applies: DKK1 binding, higher = more signal.
Experiment [20] deals with Inhibin beta A chain (activin A). In words: INHBA (activin A) binders on microarrays, primary screen, biochemical, small-molecule microarray, 635 nm fluorescence scan (AID 1107).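 Further: mouse activin A protein probed at 4.33 µg/mL on printed slides; score merges bound-protein fluorescence near 667 nm with spot signal-to-noise.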 The following applies: small-molecule microarray binding, higher = more signal.

Chain of Dickkopf-related protein 1 (Homo sapiens) (O94907 whole entry, looked up): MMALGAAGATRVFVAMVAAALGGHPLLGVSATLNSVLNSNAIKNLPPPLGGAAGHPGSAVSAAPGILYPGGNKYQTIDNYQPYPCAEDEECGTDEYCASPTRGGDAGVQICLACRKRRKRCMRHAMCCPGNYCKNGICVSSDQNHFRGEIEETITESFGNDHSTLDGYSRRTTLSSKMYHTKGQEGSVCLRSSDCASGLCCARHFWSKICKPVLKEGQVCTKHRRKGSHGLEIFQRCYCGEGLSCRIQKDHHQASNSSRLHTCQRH
Chain of Neurogenic locus notch homolog protein 3 (Homo sapiens) (Q9UM47 whole entry, looked up): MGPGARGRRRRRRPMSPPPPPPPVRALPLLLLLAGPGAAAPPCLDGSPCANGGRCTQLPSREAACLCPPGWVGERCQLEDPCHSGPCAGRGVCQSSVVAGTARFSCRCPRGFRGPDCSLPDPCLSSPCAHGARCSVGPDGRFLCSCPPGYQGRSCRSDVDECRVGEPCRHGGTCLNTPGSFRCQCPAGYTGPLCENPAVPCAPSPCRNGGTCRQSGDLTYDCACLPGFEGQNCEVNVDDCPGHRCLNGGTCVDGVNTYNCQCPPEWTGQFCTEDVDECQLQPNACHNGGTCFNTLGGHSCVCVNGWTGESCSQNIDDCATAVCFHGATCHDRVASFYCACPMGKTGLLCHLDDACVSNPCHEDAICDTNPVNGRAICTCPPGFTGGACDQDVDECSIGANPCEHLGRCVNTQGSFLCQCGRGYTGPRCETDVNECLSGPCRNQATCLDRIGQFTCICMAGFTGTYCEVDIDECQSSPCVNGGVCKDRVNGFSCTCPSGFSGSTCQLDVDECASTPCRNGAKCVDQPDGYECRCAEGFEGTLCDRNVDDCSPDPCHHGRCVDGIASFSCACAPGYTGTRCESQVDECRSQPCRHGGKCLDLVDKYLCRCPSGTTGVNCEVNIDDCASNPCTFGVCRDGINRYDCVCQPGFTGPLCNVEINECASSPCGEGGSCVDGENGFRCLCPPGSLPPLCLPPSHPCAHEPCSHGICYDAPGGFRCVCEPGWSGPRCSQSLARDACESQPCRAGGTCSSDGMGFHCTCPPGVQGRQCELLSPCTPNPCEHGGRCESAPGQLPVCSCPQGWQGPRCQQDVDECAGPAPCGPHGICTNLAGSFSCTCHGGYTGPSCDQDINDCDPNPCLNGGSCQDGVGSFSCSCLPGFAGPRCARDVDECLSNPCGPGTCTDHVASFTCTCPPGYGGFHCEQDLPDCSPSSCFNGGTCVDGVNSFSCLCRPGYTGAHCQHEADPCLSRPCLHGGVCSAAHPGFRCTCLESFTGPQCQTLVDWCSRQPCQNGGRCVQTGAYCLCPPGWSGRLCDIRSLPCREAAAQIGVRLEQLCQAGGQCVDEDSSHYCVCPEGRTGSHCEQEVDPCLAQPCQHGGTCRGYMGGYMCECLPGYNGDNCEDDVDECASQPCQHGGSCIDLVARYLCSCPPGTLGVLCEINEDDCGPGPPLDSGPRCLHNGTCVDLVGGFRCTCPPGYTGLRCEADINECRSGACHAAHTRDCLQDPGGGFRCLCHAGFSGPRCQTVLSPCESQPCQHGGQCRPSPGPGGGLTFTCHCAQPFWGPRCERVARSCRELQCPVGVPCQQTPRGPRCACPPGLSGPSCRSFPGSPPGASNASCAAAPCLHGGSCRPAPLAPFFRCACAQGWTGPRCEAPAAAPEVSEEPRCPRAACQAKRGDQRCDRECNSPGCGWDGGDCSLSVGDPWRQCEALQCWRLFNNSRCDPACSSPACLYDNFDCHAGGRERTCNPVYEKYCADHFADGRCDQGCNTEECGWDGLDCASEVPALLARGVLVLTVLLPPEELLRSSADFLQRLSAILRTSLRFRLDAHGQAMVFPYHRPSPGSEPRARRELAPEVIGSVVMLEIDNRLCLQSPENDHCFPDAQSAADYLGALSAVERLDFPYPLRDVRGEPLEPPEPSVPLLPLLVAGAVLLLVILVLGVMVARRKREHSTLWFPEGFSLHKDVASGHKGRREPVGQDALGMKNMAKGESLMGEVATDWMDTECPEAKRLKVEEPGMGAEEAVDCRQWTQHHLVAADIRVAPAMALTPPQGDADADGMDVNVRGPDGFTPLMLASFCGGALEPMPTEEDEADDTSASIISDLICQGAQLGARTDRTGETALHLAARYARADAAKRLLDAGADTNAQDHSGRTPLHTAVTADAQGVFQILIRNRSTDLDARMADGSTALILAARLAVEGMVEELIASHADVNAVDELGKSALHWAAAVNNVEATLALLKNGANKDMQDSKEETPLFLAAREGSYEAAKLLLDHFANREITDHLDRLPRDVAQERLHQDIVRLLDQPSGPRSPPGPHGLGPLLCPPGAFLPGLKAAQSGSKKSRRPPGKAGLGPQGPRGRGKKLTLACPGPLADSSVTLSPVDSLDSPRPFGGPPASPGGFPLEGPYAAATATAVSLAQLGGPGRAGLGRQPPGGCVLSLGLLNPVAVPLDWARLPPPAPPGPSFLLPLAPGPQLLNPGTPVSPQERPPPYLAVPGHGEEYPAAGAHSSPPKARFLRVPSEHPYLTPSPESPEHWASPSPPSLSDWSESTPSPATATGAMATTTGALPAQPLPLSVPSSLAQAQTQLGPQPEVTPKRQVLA

Take `C[C@H]1CC[C@H]2C(=O)O[C@H](COc3ccc(C(C)(C)C)cc3)CN2[C@@H]1c1ccc(Br)cc1`: the composite z-score in [1] is 0.27; in experiment [5] it was 0.55; in [7] it was 0.0056; in experiment [8], -0.0084; in [9], -0.164; in [10] it was -0.143. For the same compound, the composite z-score in [11] was 0.926; in experiment [12], -0.143; in [13], -0.0663; in experiment [15] it was 0.0311; in [16] it was 0.102; in experiment [17], -0.0022. Further, the composite z-score in experiment [18] was -0.156; in experiment [19], -0.189; in experiment [20], 0.0563. Also, the z-score in experiment [2] is -0.364 (inactive); in experiment [3], -0.725 (inactive); in [4], 0.474 (inactive); in [6], -0.535 (inactive); in experiment [14] it was 0.134 (inactive).

`Cc1ccc(S(=O)(=O)N[C@@H]2COC(=O)[C@@H](C)COC(=O)CC=C[C@H]2C)cc1`: the composite z-score in experiment [1] is -0.496; in experiment [5], -0.548; in experiment [7], -0.183; in experiment [8], 0.49; in experiment [9], 0.702; in experiment [10] it was -0.182. The composite z-score was 0.154 in experiment [11]; -0.324 in experiment [12]; -0.352 in [13]; 0.424 in [15]; 0.513 in experiment [16]; 0.545 in [17]. Further, the results for the composite z-score in experiment [18], in experiment [19] and in experiment [20] were 0.66, 0.56 and 0.13, respectively. For the same compound, the z-score is 1.19 (inactive) in experiment [2]; 0.227 (inactive) in [3]; 1.02 (inactive) in [4]; -0.266 (inactive) in experiment [6]; 0.00914 (inactive) in experiment [14].

With `COc1cccc([C@H]2Oc3ccc(OC)cc3C(=NO[C@H](C)c3cn([C@H](CO)Cc4ccccc4)nn3)[C@@H]2O)c1`, the composite z-score was 0.203 in [1]; 0.202 in experiment [5]; -0.126 in experiment [7]; 0.259 in experiment [8]; -0.657 in [9]; -0.188 in experiment [10]. Moreover, the composite z-score in [11] is -0.42; in [12], -0.561; in experiment [13] it was -0.0229; in experiment [15] it was 0.0546; in experiment [16], -0.617; in experiment [17], -0.0537. In addition, the composite z-score was -0.0403 in [18], -0.28 in [19] and 0.548 in [20]. In addition, the z-score in experiment [2] was -1.77 (inactive); in experiment [3], 0.226 (inactive); in experiment [4], -1.21 (inactive); in experiment [6], 0.928 (inactive); in experiment [14], 0.397 (inactive).

Consider `COC(=O)CC=C[C@@H](C)[C@@H](C=NO[C@@H](C)c1cn([C@H](CO)Cc2ccccc2)nn1)OC`, for which the composite z-score in experiment [1] is 1.05; in experiment [5], 0.579; in experiment [7], -0.173; in experiment [8], 0.719; in experiment [9], 0.627; in experiment [10], -0.114. For the same compound, the composite z-score in experiment [11] is 0.361; in experiment [12], -0.435; in experiment [13], -0.572; in [15] it was 0.229; in experiment [16] it was 0.165; in experiment [17] it was 0.523. Moreover, the composite z-score in experiment [18] is 0.31; in experiment [19] it was 0.498; in experiment [20], -0.163. Also, the z-score in experiment [2] was -2.66 (inactive); in experiment [3], -2.01 (inactive); in [4] it was -0.773 (inactive); in [6], -0.673 (inactive); in experiment [14] it was -0.772 (inactive).

With `COC(=O)[C@H](C)NC(=O)CCC1CC(OC(=O)NCc2cccc3ccccc23)CC2(CCCC(COC(=O)NCC(c3ccccc3)c3ccccc3)O2)O1` (stereo not given in full), the composite z-score is 1.48 in [1]; 2.99 in experiment [5]; -0.166 in experiment [7]; 0.661 in [8]; 1.09 in experiment [9]; -0.0509 in [10]. The composite z-score in [11] is 0.208; in experiment [12] it was -0.0014; in experiment [13] it was -0.523; in experiment [15], 0.715; in experiment [16] it was 1.27; in [17] it was 0.702. Moreover, the composite z-score was 0.601 in experiment [18], 0.386 in [19] and -0.396 in experiment [20]. For the same compound, the z-score in experiment [2] is -0.797 (inactive); in experiment [3], 0.104 (inactive); in [4], -0.691 (inactive); in experiment [6] it was 0.0609 (inactive); in experiment [14], 0.026 (inactive).
